PubChem BioAssay
The source made the active and inactive calls.

Columns and labels:
Albumin (Bos taurus) = Albumin (Bos taurus) (UniProt P02769); assay: compounds binding labelled BSA control protein – biochemical, small-molecule microarray, Alexa647 label, 635/667 nm fluorescence, artefact control for SMM control protein annotation, profiling panel (AID 1118); conditions: BSA-A647 binding, fluorescence 635 nm, higher = more signal;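 also: score merges 667 nm emission intensity and signal-to-noise per printed compound spot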
[1] = probe aXIP binding to arrayed compounds – biochemical, NeuroSMM set, 635/667 nm fluorescence, primary screen (AID 1119); conditions: small-molecule microarray, higher = more signal, called active from +8 up or from −8 down;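 also: probe is the protein aXip251-270 applied at 1 µg/mL to compound-printed slides; binding of probe to printed compounds measured as 667 nm fluorescence plus signal to noise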
[2] = probe aNOTCH3 binding on compound microarray – biochemical, small-molecule microarray, 635/667 nm fluorescence, primary screen (AID 1120); conditions: higher = more signal;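 also: probe is a biotin-tagged antibody raised against NOTCH3 rather than NOTCH3 protein; score merges spot fluorescence near 667 nm with spot signal to noise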
[3] = probe aNOTCH2 binding on compound microarray – biochemical, small-molecule microarray, 635/667 nm fluorescence, primary screen (AID 1121); conditions: higher = more signal;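 also: score merges feature fluorescence read at 667 nm with its signal to noise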
[4] = target: Carbonic anhydrase 2 (Homo sapiens) (UniProt P00918); assay: compounds binding carbonic anhydrase 2 – biochemical, small-molecule microarray, Alexa647-labelled CAII, profiling panel (AID 1122); conditions: CAII-A647 binding fluorescence, higher = more signal
[5] = COS7 lysate on small-molecule microarray, probe aHis, 635 nm (AID 1123); conditions: COS7 cell lysate, fluorescence, higher = more signal;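 also: z-score combines 667nm fluorescence intensity with signal-to-noise per printed compound spot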
[6] = probe aLAP1 signal on lysate-treated microarray – cell lysate, small-molecule microarray, COS7 lysate, primary screen (AID 1124); conditions: probe aLAP1, fluorescence, higher = more signal;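 also: lysate comes from COS7 cells expressing LAP1 and is applied at 0.3 µg/mL; score merges spot fluorescence near 667 nm with signal-to-noise over triplicate slides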
Sam68 (KHDRBS1) = assay: compounds binding KHDRBS1 protein – biochemical, small-molecule microarray, 635 nm fluorescence, primary screen (AID 1125); conditions: higher = more signal;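 also: score merges 667 nm channel intensity with signal to noise over triplicate slides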
[7] = system: Chordin-like protein 2 (CHRDL2); assay: compounds binding chordin-like 2 – biochemical, small-molecule microarray, 635 nm fluorescence, primary screen (AID 1126); conditions: fluorescence 635 nm, higher = more signal;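 also: printed compound slides probed with Chrdl2 protein at 4 µg/mL for 1 h at 4 C; score merges 667 nm emission intensity with signal to noise over three replicate slides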
[8] = target: Concanavalin-A (Canavalia ensiformis) (UniProt P02866); assay: compounds binding concanavalin A lectin – biochemical, small-molecule microarray, Alexa647 label, 635 nm, artefact control for SMM control protein annotation, primary screen (AID 1127); conditions: ConA-A647 binding fluorescence, higher = more signal;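 also: z combines 667 nm emission intensity with signal-to-noise across three replicate slides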
[9] = compounds binding Alexa647 anti-His antibody – biochemical, small-molecule microarray, 635 nm fluorescence, artefact control for SMM control protein annotation, primary screen (AID 1128); conditions: higher = more signal;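 also: score merges feature fluorescence with signal-to-noise for each printed compound spot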
[10] = system: Human papillomavirus type 1a E7 protein (residues 1-88); assay: HPV1a E7 small-molecule binders, primary screen, biochemical, small-molecule microarray, residues 1-88, 635 nm (AID 1129); conditions: small-molecule microarray binding, fluorescence 635 nm; higher = more signal
[11] = target: Focal adhesion kinase 1 (Homo sapiens) (UniProt Q05397); assay: PTK2 protein binding on printed compound slides – biochemical, small-molecule microarray, 635/667 nm fluorescence, BSA, DTT, primary screen (AID 1130); conditions: 635 nm fluorescence, higher = more signal;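 also: composite of spot emission at 667 nm and signal to noise over triplicate slides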
[12] = system: Fibrinogen (Alexa647-labelled); assay: Alexa647-fibrinogen binding to printed small molecules – biochemical, small-molecule microarray, 635/667 nm fluorescence, artefact control for SMM control-protein annotation, profiling panel (AID 1131); conditions: fibrinogen-A647 binding fluorescence, higher = more signal;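 also: z-score merges 667 nm fluorescence with per-spot signal-to-noise over triplicate slides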
[13] = target: Follistatin (Homo sapiens) (UniProt P19883); assay: FST protein binding to printed compounds – biochemical, small-molecule microarray, 635/667 nm fluorescence, primary screen (AID 1132); conditions: 635 nm fluorescence, higher = more signal
[14] = target: Fibroblast growth factor 2 (Homo sapiens) (UniProt P09038); assay: basic fibroblast growth factor binding to printed compounds – biochemical, small-molecule microarray, 635/667 nm fluorescence, primary screen (AID 1133); conditions: FGF2, fluorescence 635/667, higher = more signal
[15] = JC-1 mitochondrial potential readout, lung cancer cells – cell-based, A549, JC-1 fluorescence, basal, 24 h, 100 nL, profiling panel (AID 1138); conditions: higher = more signal;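 also: A549 lung adenocarcinoma cells under basal conditions with no added stimulus; test concentration not given here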
Lefty1 = Lefty1 protein binding to printed compounds – biochemical, small-molecule microarray, 635/667 nm fluorescence, primary screen (AID 1139); conditions: fluorescence 635/667, higher = more signal
[16] = system: wheat germ agglutinin (Triticum aestivum), Alexa647-labelled; assay: Alexa647-WGA lectin binding to printed small molecules – biochemical, small-molecule microarray, 635/667 nm fluorescence, artefact control for SMM control-protein annotation, profiling panel (AID 1140); conditions: WGA-A647 binding, 635 nm fluorescence, higher = more signal;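 also: score merges 667 nm feature emission with signal to noise over triplicate slides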
[17] = target: Luciferin 4-monooxygenase (Photinus pyralis) (UniProt P08659); assay: inhibition of purified Photinus pyralis luciferase – biochemical, luminescence, purified enzyme, 2006 set, primary screen (AID 1141); conditions: purified firefly luciferase, SteadyGlo luminescence, 30 min; higher = more signal, called active from +8 up or from −8 down;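 also: cell-free assay with purified firefly luciferase at 100 ng per well in PBS; test concentration not given here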
Sequence of Luciferin 4-monooxygenase (Photinus pyralis) (P08659 whole entry, looked up): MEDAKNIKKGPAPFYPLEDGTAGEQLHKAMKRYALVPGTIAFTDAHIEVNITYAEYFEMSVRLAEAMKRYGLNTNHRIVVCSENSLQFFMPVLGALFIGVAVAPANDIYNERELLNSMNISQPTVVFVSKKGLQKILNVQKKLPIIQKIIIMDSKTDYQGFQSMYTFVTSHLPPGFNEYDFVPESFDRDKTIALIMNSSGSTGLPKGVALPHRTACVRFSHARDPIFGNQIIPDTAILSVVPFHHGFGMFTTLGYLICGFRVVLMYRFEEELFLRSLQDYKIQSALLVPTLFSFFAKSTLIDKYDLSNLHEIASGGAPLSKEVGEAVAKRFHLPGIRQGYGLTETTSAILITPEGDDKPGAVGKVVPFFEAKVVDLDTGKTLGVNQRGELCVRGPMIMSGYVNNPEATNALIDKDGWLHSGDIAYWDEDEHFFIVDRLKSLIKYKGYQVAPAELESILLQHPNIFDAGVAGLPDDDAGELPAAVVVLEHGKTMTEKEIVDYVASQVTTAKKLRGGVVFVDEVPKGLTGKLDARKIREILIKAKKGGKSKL

Sequence of Follistatin (Homo sapiens) (P19883 whole entry, looked up): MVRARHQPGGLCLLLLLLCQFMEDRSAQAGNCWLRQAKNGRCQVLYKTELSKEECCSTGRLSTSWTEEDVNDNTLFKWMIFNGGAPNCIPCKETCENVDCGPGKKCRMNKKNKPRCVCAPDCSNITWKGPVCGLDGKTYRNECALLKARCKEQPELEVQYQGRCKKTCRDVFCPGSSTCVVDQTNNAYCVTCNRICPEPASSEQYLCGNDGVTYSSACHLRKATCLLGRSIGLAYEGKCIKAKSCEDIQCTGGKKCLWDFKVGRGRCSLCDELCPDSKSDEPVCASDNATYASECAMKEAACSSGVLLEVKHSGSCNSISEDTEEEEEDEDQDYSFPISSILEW
Sequence of Concanavalin-A (Canavalia ensiformis) (P02866 whole entry, looked up): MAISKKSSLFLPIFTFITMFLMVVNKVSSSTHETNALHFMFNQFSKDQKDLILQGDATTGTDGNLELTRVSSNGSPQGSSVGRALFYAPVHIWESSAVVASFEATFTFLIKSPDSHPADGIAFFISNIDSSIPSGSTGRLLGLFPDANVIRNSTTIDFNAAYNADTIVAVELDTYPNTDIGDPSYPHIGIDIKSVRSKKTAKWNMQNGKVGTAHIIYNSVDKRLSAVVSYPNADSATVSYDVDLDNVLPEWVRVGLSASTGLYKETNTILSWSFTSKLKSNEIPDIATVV
Sequence of Fibroblast growth factor 2 (Homo sapiens) (P09038 whole entry, looked up): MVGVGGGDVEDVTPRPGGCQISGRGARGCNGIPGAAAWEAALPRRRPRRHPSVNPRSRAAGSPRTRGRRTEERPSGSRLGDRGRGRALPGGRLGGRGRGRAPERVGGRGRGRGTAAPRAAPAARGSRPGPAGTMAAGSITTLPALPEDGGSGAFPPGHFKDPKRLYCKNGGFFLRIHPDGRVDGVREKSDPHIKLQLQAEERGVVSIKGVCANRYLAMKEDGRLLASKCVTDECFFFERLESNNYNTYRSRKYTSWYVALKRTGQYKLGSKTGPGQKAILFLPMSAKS
Sequence of Albumin (Bos taurus) (P02769 whole entry, looked up): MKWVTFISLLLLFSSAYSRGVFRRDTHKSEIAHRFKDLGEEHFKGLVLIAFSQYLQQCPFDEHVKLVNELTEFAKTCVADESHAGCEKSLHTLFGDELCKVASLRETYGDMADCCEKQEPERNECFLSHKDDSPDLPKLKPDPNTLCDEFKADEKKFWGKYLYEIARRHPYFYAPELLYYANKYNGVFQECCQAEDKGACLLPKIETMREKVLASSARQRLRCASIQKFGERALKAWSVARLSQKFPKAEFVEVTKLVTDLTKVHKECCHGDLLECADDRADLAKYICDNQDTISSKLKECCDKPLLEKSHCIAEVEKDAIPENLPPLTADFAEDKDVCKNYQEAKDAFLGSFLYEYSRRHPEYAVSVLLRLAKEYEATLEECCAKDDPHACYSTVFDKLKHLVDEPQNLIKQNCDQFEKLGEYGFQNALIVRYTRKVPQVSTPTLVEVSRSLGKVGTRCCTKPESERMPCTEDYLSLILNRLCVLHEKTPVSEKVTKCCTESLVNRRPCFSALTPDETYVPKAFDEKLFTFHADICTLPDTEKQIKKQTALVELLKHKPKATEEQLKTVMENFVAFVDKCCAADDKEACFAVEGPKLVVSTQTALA
Sequence of Focal adhesion kinase 1 (Homo sapiens) (Q05397 whole entry, looked up): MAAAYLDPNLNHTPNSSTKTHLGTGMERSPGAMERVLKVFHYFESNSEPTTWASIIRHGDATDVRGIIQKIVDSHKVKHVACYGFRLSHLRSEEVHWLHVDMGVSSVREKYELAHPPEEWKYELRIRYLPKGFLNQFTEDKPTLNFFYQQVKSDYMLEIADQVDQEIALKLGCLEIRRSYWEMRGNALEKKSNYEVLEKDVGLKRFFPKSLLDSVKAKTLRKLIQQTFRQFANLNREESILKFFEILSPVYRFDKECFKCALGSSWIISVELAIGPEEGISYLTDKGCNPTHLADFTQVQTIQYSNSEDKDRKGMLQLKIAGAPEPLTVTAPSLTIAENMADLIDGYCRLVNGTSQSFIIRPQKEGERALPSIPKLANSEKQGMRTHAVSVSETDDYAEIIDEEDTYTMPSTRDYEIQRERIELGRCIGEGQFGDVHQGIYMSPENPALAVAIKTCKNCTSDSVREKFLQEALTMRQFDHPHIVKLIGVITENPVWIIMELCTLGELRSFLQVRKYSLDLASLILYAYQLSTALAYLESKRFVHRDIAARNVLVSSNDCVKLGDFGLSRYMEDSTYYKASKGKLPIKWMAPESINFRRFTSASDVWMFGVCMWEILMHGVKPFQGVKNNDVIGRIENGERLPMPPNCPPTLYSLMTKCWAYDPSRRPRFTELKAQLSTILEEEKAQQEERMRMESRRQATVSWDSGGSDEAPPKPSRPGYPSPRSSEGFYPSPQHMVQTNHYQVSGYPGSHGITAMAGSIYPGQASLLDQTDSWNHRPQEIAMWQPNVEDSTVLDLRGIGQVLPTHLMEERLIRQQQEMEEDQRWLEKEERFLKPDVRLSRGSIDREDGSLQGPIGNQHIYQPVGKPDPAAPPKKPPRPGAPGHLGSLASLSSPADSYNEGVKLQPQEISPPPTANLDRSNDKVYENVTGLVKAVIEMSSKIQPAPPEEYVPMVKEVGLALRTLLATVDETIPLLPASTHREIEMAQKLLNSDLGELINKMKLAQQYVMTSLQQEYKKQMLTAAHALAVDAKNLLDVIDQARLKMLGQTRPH

Compound | composite z-score (Albumin (Bos taurus)) | composite Z-score [1] | composite z-score [2] | composite z-score [3] | composite z-score [4] | composite z-score [5] | composite z-score [6] | composite z-score (Sam68 (KHDRBS1)) | composite z-score [7] | composite z-score [8] | composite z-score [9] | composite z-score [10] | composite z-score [11] | composite z-score [12] | composite z-score [13] | composite z-score [14] | z-score [15] | composite z-score (Lefty1) | composite z-score [16] | z-score [17]
N#Cc1ccc(-c2cccc(=O)o2)cc1 | 0.341 | -0.0662 (inactive) | 0.0426 | -0.0928 | 0.0483 | 0.365 | -0.0816 | 0.808 | 0.252 | 0.411 | 0.212 | 0.651 | 0.111 | 0.474 | 0.268 | 0.185 | -0.119 | 0.249 | 0.48 | 1.68 (inactive)
CCCCC(O)C1C=CC2C(=O)N(c3ccccc3)C(=O)C2N1Nc1ccc([N+](=O)[O-])cc1 (stereo not given) | 0.894 | 0.312 (inactive) | 0.27 | -0.148 | 0.583 | 2.61 | 0.738 | 1.3 | -0.0818 | 1.02 | 0.709 | 1.24 | 1.16 | 0.992 | 0.825 | -0.458 | -0.52 | 0.264 | 0.68 | 1.89 (inactive)
CC(C)C(=C=CC[C@H](O)c1ccccc1OCCO)C[C@H](O)c1cc(Cl)cc(Cl)c1O | 0.791 | -0.275 (inactive) | 0.141 | -0.106 | 0.664 | 1.48 | 0.114 | 1.31 | -0.114 | 1.14 | -0.287 | 1.15 | 0.0701 | 0.866 | 1.09 | 0.285 | 0.686 | 1.27 | 1.16 | -1.38 (inactive)
CC(C)N1C(=O)c2ccccc2[C@](C)(C(=O)NCC(F)(F)F)[C@@H]1c1ccc(CO)cc1 | -0.267 | -0.415 (inactive) | -0.407 | 0.0344 | 0.852 | 2.55 | 1.14 | -0.701 | -0.912 | -1.22 | -0.851 | -0.432 | -0.749 | -1.07 | -1.02 | -0.337 | 0.607 | -1.5 | 0.594 | -1.17 (inactive)
CC(C)=C1C(=O)C(c2ccccc2)=C2CN3C(=O)N(CCc4ccccc4)C(=O)[C@]3(C)[C@H]21 | 0.826 | 0.432 (inactive) | 0.0162 | 0.166 | 0.373 | 1.23 | -0.414 | 0.141 | -0.686 | 0.809 | -0.0854 | 0.871 | 0.701 | 0.679 | 0.21 | -0.648 | 1.77 | -0.455 | 0.673 | 0.0775 (inactive)
CCOC(=O)C[C@H]1[C@H](OC(=O)c2ccccc2-c2ccccc2)[C@@H](NC(=O)C2CCCCC2)c2cc(OCCCO)ccc2N1C(=O)c1ccc2ccccc2n1 | 0.632 | 0.0805 (inactive) | 0.0553 | -0.037 | 0.258 | 0.249 | 0.358 | 1.07 | 0.162 | -0.0181 | 0.316 | 0.667 | 0.853 | 0.593 | 1.15 | 0.889 | 0.309 | 1.09 | 0.27 | 0.595 (inactive)
C=C(COC)C(=O)CC[C@H](OC(=O)c1cccnc1)c1ccc(OCCO)cc1 | -0.286 | 0.509 (inactive) | 0.201 | -0.128 | 0.665 | 0.709 | 1.53 | 1.14 | 0.563 | 0.293 | -0.108 | 0.355 | -0.172 | 0.637 | 1.07 | 0.893 | -0.747 | 1.63 | 0.73 | -2.23 (inactive)
COc1ccc(C(=O)Nc2cccc(CN3C(=O)[C@]4(O[C@H](CC(=O)N5Cc6ccccc6C[C@H]5CO)[C@@H]([Si](C)(C)c5ccc(OC)cc5)[C@@H]4C)c4ccccc43)c2)cc1 | -0.513 | -0.222 (inactive) | 0.0243 | -0.154 | 0.288 | 0.458 | 0.557 | 1.29 | 1.38 | 0.858 | 1.17 | 0.481 | 0.343 | 0.368 | 1.39 | 1.7 | -0.806 | 1.59 | -0.0276 | 0.429 (inactive)
COCCCNC(=O)[C@@H]1c2ccccc2C(=O)N(Cc2ccc(OC(F)(F)F)cc2)[C@H]1c1ccc(CO)cc1 | 0.348 | -0.274 (inactive) | -0.0074 | -0.174 | 0.529 | 1.22 | 1.28 | 0.859 | 0.286 | 0.874 | 1.54 | 1.11 | 1.79 | 0.654 | 1.14 | 0.722 | 2.03 | 0.541 | 0.316 | -0.0459 (inactive)
C=CCC(OC(C)=O)[C@@H]1[C@@H](N(Cc2ccc(-c3cccc(C(F)(F)F)c3)o2)C(=O)c2ccc(-c3ccccc3)cc2)c2cc(OCCCO)ccc2N1C(=O)c1ccc2ccccc2c1 (stereo not given in full) | -0.192 | -0.0127 (inactive) | 0.0445 | -0.0707 | 0.323 | 0.234 | -0.376 | -0.689 | 0.0823 | -0.654 | -0.191 | -0.06 | 0.0473 | -0.0951 | 1.02 | 0.23 | 0.413 | 1.17 | 0.0415 | 0.85 (inactive)
C[C@@H]1ON(c2ccccc2)[C@H](c2ccccc2)[C@H]1C(=O)O | -0.189 | -0.107 (inactive) | -0.0971 | -0.0846 | 0.685 | -0.0056 | 0.361 | 0.0005 | 0.204 | -0.0755 | 0.468 | 0.212 | 0.209 | 0.722 | 1.3 | 0.931 | -0.152 | 0.309 | 0.607 | -0.0018 (inactive)
